Results from the supplement of paper PMC6411743.
± gives the standard deviation of the averaged measurements. About 6,200 targets were measured; listed, in parts, are those with the largest changes and a random draw of the rest.

Compound: Nc1ncnc2c1ncn2[C@@H]1O[C@H](COP(=O)(O)OP(=O)(O)NP(=O)(O)O)[C@@H](O)[C@H]1O [adenylyl imidodiphosphate]
Assay: NP40-soluble protein abundance relative to vehicle (solubility fold change) (ratio); higher = more soluble protein in presence of AMP-PNP
Summary of the method: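 Across three independent experiments, values are fold changes against the detergent-processed vehicle for each replicate, based on vsn-normalised intensities. The samples were Jurkat crude lysate treated with eight concentrations (0.1 to 10 mM) for 10 min at room temperature and then 3 min at 37 °C. Lysate was solubilised with 0.8% NP40 and benzonase, ultracentrifuged, and the supernatant analysed by TMT-labelled LC-MS/MS.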

Chain of UniProt Q13107 (Q13107 whole entry): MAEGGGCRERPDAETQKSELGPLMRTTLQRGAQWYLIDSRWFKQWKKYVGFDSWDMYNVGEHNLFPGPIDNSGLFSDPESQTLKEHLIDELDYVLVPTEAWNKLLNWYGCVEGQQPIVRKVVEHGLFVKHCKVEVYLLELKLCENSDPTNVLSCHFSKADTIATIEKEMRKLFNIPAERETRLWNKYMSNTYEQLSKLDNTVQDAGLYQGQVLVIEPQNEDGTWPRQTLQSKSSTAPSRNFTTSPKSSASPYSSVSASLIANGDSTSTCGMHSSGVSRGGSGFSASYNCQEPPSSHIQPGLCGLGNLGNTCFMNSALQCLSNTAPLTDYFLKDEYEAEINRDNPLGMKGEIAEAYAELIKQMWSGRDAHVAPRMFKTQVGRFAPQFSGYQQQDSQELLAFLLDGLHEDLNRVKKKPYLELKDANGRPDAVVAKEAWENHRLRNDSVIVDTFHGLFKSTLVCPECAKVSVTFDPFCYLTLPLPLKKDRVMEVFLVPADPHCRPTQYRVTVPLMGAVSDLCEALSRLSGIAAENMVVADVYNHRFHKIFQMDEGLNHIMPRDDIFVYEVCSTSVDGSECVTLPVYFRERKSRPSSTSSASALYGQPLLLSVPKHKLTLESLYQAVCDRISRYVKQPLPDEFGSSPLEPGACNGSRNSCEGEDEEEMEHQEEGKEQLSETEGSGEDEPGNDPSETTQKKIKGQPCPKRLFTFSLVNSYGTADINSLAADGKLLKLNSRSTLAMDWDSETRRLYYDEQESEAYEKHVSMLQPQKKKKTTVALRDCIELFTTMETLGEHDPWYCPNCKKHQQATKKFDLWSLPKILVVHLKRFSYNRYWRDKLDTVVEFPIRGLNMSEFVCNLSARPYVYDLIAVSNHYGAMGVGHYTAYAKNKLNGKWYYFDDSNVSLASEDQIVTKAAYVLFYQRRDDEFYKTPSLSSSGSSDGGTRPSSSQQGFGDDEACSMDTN
Chain of UniProt Q05519 (Q05519 whole entry): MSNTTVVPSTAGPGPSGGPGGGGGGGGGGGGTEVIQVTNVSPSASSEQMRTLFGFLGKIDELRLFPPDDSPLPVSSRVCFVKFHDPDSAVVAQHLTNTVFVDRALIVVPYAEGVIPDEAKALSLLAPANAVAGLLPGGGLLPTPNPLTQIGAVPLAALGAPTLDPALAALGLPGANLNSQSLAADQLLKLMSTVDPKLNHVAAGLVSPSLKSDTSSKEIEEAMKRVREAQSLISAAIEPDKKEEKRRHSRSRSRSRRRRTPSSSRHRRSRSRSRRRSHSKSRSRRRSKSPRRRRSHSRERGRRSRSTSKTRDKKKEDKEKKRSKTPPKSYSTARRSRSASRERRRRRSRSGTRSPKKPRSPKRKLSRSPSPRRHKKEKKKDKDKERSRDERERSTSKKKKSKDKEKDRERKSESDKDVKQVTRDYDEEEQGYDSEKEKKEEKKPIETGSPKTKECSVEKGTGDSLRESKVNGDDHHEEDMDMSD
Chain of UniProt P13984 (P13984 whole entry): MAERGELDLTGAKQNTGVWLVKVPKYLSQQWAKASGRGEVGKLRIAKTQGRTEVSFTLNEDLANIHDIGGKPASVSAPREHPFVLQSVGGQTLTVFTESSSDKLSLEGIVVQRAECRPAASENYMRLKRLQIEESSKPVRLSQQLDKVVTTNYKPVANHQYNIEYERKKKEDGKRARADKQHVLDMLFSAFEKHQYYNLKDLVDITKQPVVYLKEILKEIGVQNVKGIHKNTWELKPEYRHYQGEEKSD
Chain of UniProt P62318 (P62318 whole entry): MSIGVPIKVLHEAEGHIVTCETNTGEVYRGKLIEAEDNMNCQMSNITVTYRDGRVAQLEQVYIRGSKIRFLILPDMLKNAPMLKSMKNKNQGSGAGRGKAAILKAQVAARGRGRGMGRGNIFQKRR
Chain of UniProt P22087 (P22087 whole entry): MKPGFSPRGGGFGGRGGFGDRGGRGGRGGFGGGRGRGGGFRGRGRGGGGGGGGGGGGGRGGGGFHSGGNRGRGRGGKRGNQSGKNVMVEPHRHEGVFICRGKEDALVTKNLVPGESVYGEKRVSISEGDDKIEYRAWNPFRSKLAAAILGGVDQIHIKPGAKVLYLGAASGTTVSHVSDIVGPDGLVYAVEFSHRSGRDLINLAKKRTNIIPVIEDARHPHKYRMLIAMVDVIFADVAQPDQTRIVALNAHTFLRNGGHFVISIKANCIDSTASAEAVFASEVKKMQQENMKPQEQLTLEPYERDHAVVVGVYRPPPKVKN
Chain of UniProt P05423 (P05423 whole entry): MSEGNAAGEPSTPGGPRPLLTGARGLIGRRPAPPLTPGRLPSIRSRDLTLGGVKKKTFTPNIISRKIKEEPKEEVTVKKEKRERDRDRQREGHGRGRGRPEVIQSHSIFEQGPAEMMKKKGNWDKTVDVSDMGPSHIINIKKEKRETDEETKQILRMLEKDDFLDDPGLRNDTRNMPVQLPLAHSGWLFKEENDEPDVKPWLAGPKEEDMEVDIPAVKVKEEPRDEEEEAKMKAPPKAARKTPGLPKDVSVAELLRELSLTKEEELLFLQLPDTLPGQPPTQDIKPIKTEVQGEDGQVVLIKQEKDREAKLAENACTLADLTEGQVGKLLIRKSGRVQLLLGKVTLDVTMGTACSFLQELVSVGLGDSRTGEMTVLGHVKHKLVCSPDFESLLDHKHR
Chain of UniProt P18433 (P18433 whole entry, looked up): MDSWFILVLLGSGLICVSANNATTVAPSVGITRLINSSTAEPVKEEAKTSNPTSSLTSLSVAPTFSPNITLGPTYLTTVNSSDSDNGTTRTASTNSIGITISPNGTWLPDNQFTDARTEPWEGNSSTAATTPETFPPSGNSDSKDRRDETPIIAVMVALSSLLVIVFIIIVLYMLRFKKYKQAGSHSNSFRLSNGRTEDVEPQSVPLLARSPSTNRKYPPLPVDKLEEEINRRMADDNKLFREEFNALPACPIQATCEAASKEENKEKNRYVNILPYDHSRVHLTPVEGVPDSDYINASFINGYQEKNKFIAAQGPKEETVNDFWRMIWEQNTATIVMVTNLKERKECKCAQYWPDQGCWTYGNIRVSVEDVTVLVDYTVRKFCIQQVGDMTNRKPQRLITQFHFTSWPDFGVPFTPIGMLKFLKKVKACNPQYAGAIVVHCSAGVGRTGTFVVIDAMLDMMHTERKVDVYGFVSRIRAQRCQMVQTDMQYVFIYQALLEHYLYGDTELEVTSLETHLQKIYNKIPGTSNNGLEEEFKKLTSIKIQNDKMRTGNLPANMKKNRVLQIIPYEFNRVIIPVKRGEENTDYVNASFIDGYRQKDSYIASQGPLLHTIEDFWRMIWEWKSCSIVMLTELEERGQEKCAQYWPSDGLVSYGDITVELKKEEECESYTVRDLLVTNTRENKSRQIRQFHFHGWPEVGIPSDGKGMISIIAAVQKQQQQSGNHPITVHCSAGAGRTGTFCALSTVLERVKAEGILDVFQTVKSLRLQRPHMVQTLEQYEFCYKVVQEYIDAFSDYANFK
Chain of UniProt P26038 (P26038 whole entry, one chain of several): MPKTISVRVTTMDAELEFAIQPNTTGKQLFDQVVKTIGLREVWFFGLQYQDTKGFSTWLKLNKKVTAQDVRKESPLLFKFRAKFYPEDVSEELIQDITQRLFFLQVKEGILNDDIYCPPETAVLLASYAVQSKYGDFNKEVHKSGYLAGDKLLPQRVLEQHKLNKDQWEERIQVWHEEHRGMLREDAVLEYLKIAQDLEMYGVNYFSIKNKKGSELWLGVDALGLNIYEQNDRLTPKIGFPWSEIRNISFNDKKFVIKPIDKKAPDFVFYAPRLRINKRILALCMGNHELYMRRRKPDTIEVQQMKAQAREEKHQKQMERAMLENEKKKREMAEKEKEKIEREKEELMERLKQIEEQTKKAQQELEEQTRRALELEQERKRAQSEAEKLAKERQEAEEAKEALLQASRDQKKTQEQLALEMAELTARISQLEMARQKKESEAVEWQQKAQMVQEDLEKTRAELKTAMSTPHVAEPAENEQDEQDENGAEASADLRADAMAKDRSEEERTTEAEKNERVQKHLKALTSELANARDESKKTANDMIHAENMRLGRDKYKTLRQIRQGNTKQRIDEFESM
Chain of UniProt P09874 (P09874 whole entry): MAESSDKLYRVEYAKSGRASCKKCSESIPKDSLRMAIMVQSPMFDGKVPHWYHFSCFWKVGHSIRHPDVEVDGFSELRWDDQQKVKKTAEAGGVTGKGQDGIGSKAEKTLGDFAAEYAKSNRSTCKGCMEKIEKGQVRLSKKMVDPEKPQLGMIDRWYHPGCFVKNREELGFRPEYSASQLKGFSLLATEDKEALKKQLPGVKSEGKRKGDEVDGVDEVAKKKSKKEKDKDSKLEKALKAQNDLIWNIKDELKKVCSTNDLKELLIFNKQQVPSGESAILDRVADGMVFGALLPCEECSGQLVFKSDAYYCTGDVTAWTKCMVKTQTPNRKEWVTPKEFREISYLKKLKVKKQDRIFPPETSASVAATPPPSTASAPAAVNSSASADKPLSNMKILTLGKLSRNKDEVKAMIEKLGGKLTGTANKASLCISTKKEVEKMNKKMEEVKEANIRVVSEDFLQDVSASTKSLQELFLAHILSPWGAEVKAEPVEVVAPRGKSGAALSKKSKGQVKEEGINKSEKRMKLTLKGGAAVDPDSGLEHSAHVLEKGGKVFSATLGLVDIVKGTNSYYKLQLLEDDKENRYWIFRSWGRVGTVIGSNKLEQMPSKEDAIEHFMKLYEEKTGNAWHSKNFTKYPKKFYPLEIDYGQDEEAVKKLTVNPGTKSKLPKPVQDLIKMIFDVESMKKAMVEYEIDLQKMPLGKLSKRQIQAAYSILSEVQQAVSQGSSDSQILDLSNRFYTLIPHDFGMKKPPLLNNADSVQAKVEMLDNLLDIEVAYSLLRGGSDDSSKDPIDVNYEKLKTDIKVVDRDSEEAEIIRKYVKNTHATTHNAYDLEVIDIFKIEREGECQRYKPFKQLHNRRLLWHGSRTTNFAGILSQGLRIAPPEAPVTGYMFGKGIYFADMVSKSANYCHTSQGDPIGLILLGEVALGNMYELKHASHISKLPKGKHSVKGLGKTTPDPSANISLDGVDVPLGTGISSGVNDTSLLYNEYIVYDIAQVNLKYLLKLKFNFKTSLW

Target	NP40-soluble protein abundance (concentration: 1mM)	NP40-soluble protein abundance (concentration: 2mM)	NP40-soluble protein abundance (concentration: 4mM)	NP40-soluble protein abundance (concentration: 6mM)	NP40-soluble protein abundance (concentration: 8mM)	NP40-soluble protein abundance (concentration: 10mM)
UniProt Q05519|Q05519-2	1.12 ± 0.031	1.18 ± 0.11	1.21 ± 0.088	1.26 ± 0.049	1.34 ± 0.16	1.51 ± 0.2
UniProt P56282|P56282-3|P56282-2	0.973 ± 0.03	0.933 ± 0.065	0.968 ± 0.026	0.952 ± 0.036	0.942 ± 0.041	0.951 ± 0.045
UniProt P01112	1.06 ± 0.026	1.04 ± 0.016	1.03 ± 0.021	1 ± 0.062	1.06 ± 0.021	1.01 ± 0.025
UniProt P62701	0.95 ± 0.063	0.87 ± 0.091	0.879 ± 0.11	0.873 ± 0.065	0.821 ± 0.071	0.851 ± 0.13
UniProt O75822|O75822-2	0.876 ± 0.042	0.941 ± 0.07	0.858 ± 0.031	0.949 ± 0.026	0.957 ± 0.029	0.99 ± 0.015
RBM34 (UniProt P42696)	1.07 ± 0.069	1.12 ± 0.044	1.15 ± 0.082	1.23 ± 0.12	1.23 ± 0.12	1.36 ± 0.16
UniProt P42285	1.006 ± 0.0056	0.982 ± 0.062	1.07 ± 0.033	1.1 ± 0.036	1.14 ± 0.068	1.13 ± 0.089
UniProt P05771|P05771-2	1.05 ± 0.019	1.03 ± 0.016	1.04 ± 0.029	1.04 ± 0.012	1.05 ± 0.017	1.04 ± 0.03
FXR2 (UniProt P51116)	1.07 ± 0.022	1.1 ± 0.023	1.2 ± 0.025	1.24 ± 0.076	1.33 ± 0.051	1.39 ± 0.12
UniProt P13807|P13807-2	0.947 ± 0.11	0.922 ± 0.065	0.895 ± 0.096	0.867 ± 0.14	0.876 ± 0.098	0.863 ± 0.16
ECHS1 (UniProt P30084)	0.9976 ± 0.0068	0.9885 ± 0.006	0.955 ± 0.029	0.994 ± 0.02	0.963 ± 0.017	0.961 ± 0.015
UniProt Q01082|Q01082-3	1.05 ± 0.028	1.08 ± 0.035	1.05 ± 0.019	1.08 ± 0.06	1.05 ± 0.032	1.09 ± 0.056
FDFT1 (UniProt P37268)	0.993 ± 0.038	0.952 ± 0.027	0.991 ± 0.024	1.03 ± 0.1	1.05 ± 0.057	1.01 ± 0.078
UniProt P26038|V9GZ54	0.967 ± 0.13	1.06 ± 0.14	0.988 ± 0.13	0.916 ± 0.088	0.935 ± 0.012	0.936 ± 0.067
UniProt O94804	1.03 ± 0.017	1.04 ± 0.031	1.01 ± 0.027	0.987 ± 0.029	0.96 ± 0.012	0.991 ± 0.048
MPP1 (UniProt Q00013)	1.01 ± 0.015	0.964 ± 0.035	1.01 ± 0.028	0.978 ± 0.028	1.01 ± 0.048	0.986 ± 0.034
PSMB4 (UniProt P28070)	0.931 ± 0.043	0.905 ± 0.048	0.918 ± 0.096	0.971 ± 0.046	0.968 ± 0.071	1 ± 0.13
DBI (UniProt P07108)	1.04 ± 0.064	1.06 ± 0.055	0.987 ± 0.015	0.96 ± 0.041	0.928 ± 0.025	0.997 ± 0.1
UniProt P38159|P38159-2	1.12 ± 0.09	1.34 ± 0.094	1.34 ± 0.037	1.53 ± 0.16	1.58 ± 0.19	1.82 ± 0.16
METAP1 (UniProt P53582)	1.05 ± 0.046	1.06 ± 0.081	1.16 ± 0.071	1.31 ± 0.046	1.37 ± 0.061	1.38 ± 0.074

Target	NP40-soluble protein abundance (concentration: 1mM)	NP40-soluble protein abundance (concentration: 2mM)	NP40-soluble protein abundance (concentration: 4mM)	NP40-soluble protein abundance (concentration: 6mM)	NP40-soluble protein abundance (concentration: 8mM)	NP40-soluble protein abundance (concentration: 10mM)
UniProt P23771|P23771-2	0.959 ± 0.029	0.99 ± 0.043	0.9254 ± 0.0013	0.895 ± 0.0095	0.908 ± 0.012	0.908 ± 0.022
HMGN2 (UniProt P05204)	1.06 ± 0.04	1.15 ± 0.12	1.09 ± 0.05	1.25 ± 0.081	1.16 ± 0.21	1.54 ± 0.28
UniProt P54619|P54619-3|P54619-2	0.993 ± 0.015	0.871 ± 0.092	0.964 ± 0.035	0.943 ± 0.025	1.01 ± 0.02	0.905 ± 0.045
PRIM2 (UniProt P49643)	0.996 ± 0.022	0.954 ± 0.018	1 ± 0.013	1.02 ± 0.044	1.02 ± 0.027	1.02 ± 0.029
HIST1H1B (UniProt P16401)	1.052 ± 0.0074	1.18 ± 0.18	1.15 ± 0.11	1.27 ± 0.22	1.32 ± 0.21	1.59 ± 0.19
VASP (UniProt P50552)	1.02 ± 0.03	1.09 ± 0.078	1.03 ± 0.033	1.01 ± 0.015	0.999 ± 0.046	0.9961 ± 0.0094
UniProt P51608-2|P51608|A0A087WXF0	1.04 ± 0.023	1.06 ± 0.016	1.04 ± 0.046	1.07 ± 0.019	1.07 ± 0.028	1.15 ± 0.042
UniProt P52948|P52948-2|P52948-5|P52948-6	1.07 ± 0.047	1.1 ± 0.015	1.13 ± 0.018	1.22 ± 0.056	1.28 ± 0.02	1.417 ± 0.011
UniProt P98082|P98082-2|P98082-3	1.016 ± 0.0042	1.03 ± 0.042	1.042 ± 0.0097	1.016 ± 0.004	1.017 ± 0.0048	1.035 ± 0.0064
UniProt P48047	0.907 ± 0.042	0.912 ± 0.041	0.896 ± 0.051	0.96 ± 0.087	0.974 ± 0.045	0.938 ± 0.1
USP4 (UniProt Q13107)	1 ± 0.018	0.967 ± 0.044	1 ± 0.046	0.97 ± 0.042	0.975 ± 0.039	0.942 ± 0.038
SFPQ (UniProt P23246)	1.15 ± 0.054	1.25 ± 0.076	1.41 ± 0.12	1.68 ± 0.26	1.75 ± 0.28	2.02 ± 0.41
GTF2F2 (UniProt P13984)	1 ± 0.011	1.06 ± 0.023	1.04 ± 0.019	1.07 ± 0.018	1.07 ± 0.015	1.103 ± 0.0083
UniProt Q12974|Q12974-4	1.04 ± 0.032	1.022 ± 0.0039	0.956 ± 0.027	0.996 ± 0.025	1.02 ± 0.029	0.988 ± 0.02
GLRX3 (UniProt O76003)	1.04 ± 0.026	1.02 ± 0.011	0.99 ± 0.027	0.9932 ± 0.0036	0.989 ± 0.031	0.976 ± 0.055
TPM4 (UniProt P67936)	1.21 ± 0.19	1.42 ± 0.15	1.27 ± 0.3	1.35 ± 0.3	1.44 ± 0.047	1.24 ± 0.16
STAMBP (UniProt O95630)	1.02 ± 0.02	0.993 ± 0.012	0.995 ± 0.03	0.984 ± 0.018	0.964 ± 0.033	0.948 ± 0.06
UniProt P62318|P62318-2	1.07 ± 0.086	1.12 ± 0.12	1.19 ± 0.099	1.22 ± 0.017	1.29 ± 0.09	1.32 ± 0.056
UniProt P16083|Q5TD07	1.02 ± 0.02	0.982 ± 0.074	0.988 ± 0.034	0.991 ± 0.02	0.993 ± 0.04	0.982 ± 0.052
FARS2 (UniProt O95363)	0.9733 ± 0.0048	0.856 ± 0.13	0.943 ± 0.01	0.9111 ± 0.0032	0.919 ± 0.033	0.876 ± 0.029

Target	NP40-soluble protein abundance (concentration: 1mM)	NP40-soluble protein abundance (concentration: 2mM)	NP40-soluble protein abundance (concentration: 4mM)	NP40-soluble protein abundance (concentration: 6mM)	NP40-soluble protein abundance (concentration: 8mM)	NP40-soluble protein abundance (concentration: 10mM)
RPS3A (UniProt P61247)	0.96 ± 0.052	0.931 ± 0.044	0.918 ± 0.11	0.895 ± 0.081	0.83 ± 0.057	0.947 ± 0.11
POLR3D (UniProt P05423)	0.982 ± 0.017	1.01 ± 0.02	0.993 ± 0.035	0.961 ± 0.041	0.971 ± 0.037	0.998 ± 0.065
ERAL1 (UniProt O75616)	0.7647 ± 0.0038	0.6675 ± 0.0031	0.716 ± 0.036	0.681 ± 0.011	0.674 ± 0.062	0.636 ± 0.04
HSD17B4 (UniProt P51659)	1.01 ± 0.034	0.967 ± 0.026	1.04 ± 0.041	1.09 ± 0.058	1.12 ± 0.033	1.1 ± 0.034
UniProt P11388|P11388-2|P11388-3|P11388-4	1.66 ± 0.082	1.72 ± 0.05	1.82 ± 0.16	1.98 ± 0.14	2.04 ± 0.24	2.13 ± 0.27
UQCRB (UniProt P14927)	0.9813 ± 0.003	1.07 ± 0.082	0.954 ± 0.025	0.969 ± 0.018	0.935 ± 0.0015	0.933 ± 0.023
FBL (UniProt P22087)	1.02 ± 0.046	1.027 ± 0.003	1.1 ± 0.051	1.22 ± 0.092	1.37 ± 0.12	1.48 ± 0.25
UniProt O75475|V9GYT7	1.08 ± 0.028	1.21 ± 0.042	1.24 ± 0.056	1.34 ± 0.057	1.34 ± 0.024	1.37 ± 0.023
UniProt Q10589|Q10589-2	1.0272 ± 0.00052	1.04 ± 0.011	1.03 ± 0.025	1.03 ± 0.028	1.05 ± 0.056	1.04 ± 0.048
UniProt P61289|P61289-2	0.983 ± 0.064	0.955 ± 0.12	0.808 ± 0.23	0.886 ± 0.17	0.999 ± 0.037	0.968 ± 0.1
UniProt Q13163|Q13163-2|Q13163-3|Q13163-4	0.968 ± 0.026	1.01 ± 0.041	1.02 ± 0.057	0.958 ± 0.049	0.933 ± 0.019	0.941 ± 0.022
UniProt O95251|O95251-4	1.11 ± 0.031	1.17 ± 0.06	1.18 ± 0.063	1.2 ± 0.073	1.25 ± 0.077	1.36 ± 0.088
UniProt O95453|O95453-2|O95453-3	1.02 ± 0.018	0.975 ± 0.042	0.9979 ± 0.0039	0.991 ± 0.026	0.997 ± 0.016	0.968 ± 0.013
UniProt P36402-5	0.952 ± 0.025	0.984 ± 0.03	0.924 ± 0.046	0.876 ± 0.025	0.8484 ± 0.0036	0.837 ± 0.015
UniProt P18433|P18433-2|P18433-3|P18433-4	1.029 ± 0.0089	1.03 ± 0.027	1.03 ± 0.032	0.987 ± 0.023	1.02 ± 0.018	1.03 ± 0.036
PARP1 (UniProt P09874)	1.06 ± 0.018	1.09 ± 0.05	1.21 ± 0.016	1.39 ± 0.027	1.51 ± 0.071	1.59 ± 0.11
THOP1 (UniProt P52888)	0.938 ± 0.036	0.884 ± 0.095	0.924 ± 0.021	0.944 ± 0.034	0.942 ± 0.041	0.921 ± 0.028
UniProt P09651-2|P09651	1.04 ± 0.11	1.09 ± 0.075	1.09 ± 0.11	1.14 ± 0.15	1.18 ± 0.15	1.25 ± 0.18
UniProt O96028|O96028-3|O96028-5	1.08 ± 0.034	1.16 ± 0.026	1.23 ± 0.033	1.32 ± 0.044	1.35 ± 0.03	1.47 ± 0.059
UniProt P28331|P28331-2	0.972 ± 0.037	0.935 ± 0.081	0.954 ± 0.059	0.949 ± 0.055	0.938 ± 0.037	0.942 ± 0.086
